Bioassay records deposited in PubChem by National Center for Advancing Translational Sciences (NCATS).
JMJD2A Tudor: JMJD2A Tudor domain (human) inhibition | AID 504339 | actives 4.4% (n = 390,000) | Potency, µM (titrated, usually from 114 µM), inactives show at the highest dose activity change, negative = inhibition, hits mostly inhibitors | O75164 | AlphaScreen JMJD2A-Tudor / H3K4me3 peptide binding; note: % is set by controls: 0 for no effect and ±100 for the full control effect; nearly all actives have a fitted effect of over 50% in size
BAZ2B block: blocks human BAZ2B. AlphaScreen BAZ2B-H3K14Ac peptide displacement. Potency, µM (highest dose often 114 µM), for inactives: at the top dose activity change, negative = inhibition, hits mostly inhibitors. actives 4.4% (n = 360,000); note: % is set by controls: 0 for no effect and ±100 for the full control effect; nearly all actives have a fitted effect of over 60% in size
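BAZ2B (50 nM) with biotin-H3(5-23)K14Ac peptide (50 nM) in PBS pH 7.4, 0.01% Tween-20, preformed 30 min, then compound 30 min at room temperature; top concentration 110uM. AlphaScreen streptavidin donor/nickel chelate acceptor beads (10 ug/mL final), 20 min dark, signal read.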
L3MBTL1 block: L3MBTL1 (human) inhibition. Q9Y468. actives 0.66% (n = 230,000). AlphaScreen L3MBTL1–H3K9me1 peptide binding. Potency, µM (series often up to 57.1 µM), without a hit: at the top dose activity, negative = inhibition, usual class: inhibitors. AID 485360; note: % is set by controls: 0 for no effect and ±100 for the full control effect; nearly all actives have a fitted effect of over 60% in size
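AlphaScreen proximity signal between nickel-chelate acceptor and streptavidin donor beads (final 10 ug/mL) reports binding of 50 nM L3MBTL1 to 75 nM biotin-H3 K9me1 peptide; complex incubated with compounds 30 min at room temperature; cefsulodin titration as control.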
HP1b chromo inh: blocks HP1-beta chromodomain binding to methylated histone tails; AID 540317; AlphaScreen HP1-beta / biotin-H3K9me3 peptide binding; Potency, µM (top dose mostly 114 µM), for inactives: top-dose activity change, negative = inhibition, actives largely listed as inhibitors; actives 0.56% (n = 390,000); note: nearly all actives have a fitted effect of over 70% in size
Target sequence (P83916 whole entry, looked up): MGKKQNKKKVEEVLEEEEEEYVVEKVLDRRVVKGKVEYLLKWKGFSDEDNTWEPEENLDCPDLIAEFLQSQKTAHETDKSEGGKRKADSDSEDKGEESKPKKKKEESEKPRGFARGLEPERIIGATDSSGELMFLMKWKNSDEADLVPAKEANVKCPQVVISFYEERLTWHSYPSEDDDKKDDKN
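HP1-beta protein (50 nM final) preincubated 30 min at room temperature with biotinylated H3(1-18)K9me3 peptide (50 nM) in PBS pH 7.4, 0.01% Tween-20, then compound added for 30 min. AlphaScreen streptavidin donor/nickel chelate acceptor beads (10 ug/mL final), 30 min dark, luminescence read.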
G9a inh: blocks human histone lysine methyltransferase G9a; Potency, µM (titrated, usually from 102 µM), for the others: at the top dose activity, negative = inhibition, actives largely listed as inhibitors; actives 8.8% (n = 350,000); G9a H3K9 monomethylation, AlphaScreen, 2 h; note: % is set by controls: 0 for no effect and ±100 for the full control effect; nearly all actives have a fitted effect of over 75% in size
Target sequence (Q96KQ7 913-1193 limits assumed): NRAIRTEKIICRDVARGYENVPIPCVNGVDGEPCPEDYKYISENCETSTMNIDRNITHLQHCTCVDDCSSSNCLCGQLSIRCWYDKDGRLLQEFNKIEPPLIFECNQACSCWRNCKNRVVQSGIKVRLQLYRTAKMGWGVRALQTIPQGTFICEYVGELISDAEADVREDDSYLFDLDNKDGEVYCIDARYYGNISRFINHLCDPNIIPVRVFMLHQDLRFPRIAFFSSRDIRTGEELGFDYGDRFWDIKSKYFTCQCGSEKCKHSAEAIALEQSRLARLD
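G9a (20 nM) was preincubated 15 min with compound, then reacted 2 h at room temperature with 500 nM biotin-H3K9 peptide and 20 µM SAM. Monomethyl-H3K9 detected by AlphaScreen using anti-H3K9me1 antibody.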
Sfp PPTase inh: blocks B. subtilis Sfp PPTase activity. Q9F4F7. Biochemical Sfp PPTase activity, qHTS. Potency, µM, for inactives: largest response in the series, negative = inhibition, hits mostly inhibitors. actives 3.5% (n = 310,000);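 note: the enzyme is Sfp with the accession as filed and its product quenches rhodamine fluorescence; 0% = enzyme reaction without inhibitor and -100% = no enzyme wells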
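Buffer: 50 mM Hepes-Na pH 7.6, 10 mM MgCl2, 0.01% Nonidet P-40, 0.01% BSA. Enzyme 15 nM, pre-exposed to compound 15 min; substrates then added and fluorescence change tracked over 30 min.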
Numbers without * were called inactive; ? = inconclusive; . = not tested or not shown; [ ] = another dose, or the depositor's remark. Most compounds without a hit are left out; they make up all but 12% or so of the library. Calls come from the whole dose curve; as a rule, active = well fitted curve in the direction sought with a large enough effect; inconclusive = small, poorly fitted or top-dose-only effect, or another doubt; inactive = no such curve, though single readings can be large; an effect the other way counts as inactive or inconclusive. Potency is the fitted concentration of half-maximal effect.

SMILES	JMJD2A Tudor	BAZ2B block	L3MBTL1 block	HP1b chromo inh	G9a inh	Sfp PPTase inh
CCC(C)NCCOCCOc1ccc(C)cc1OC (centres undefined)	20µM*	?	3%	?	11µM*	-30%
Cc1ccc(CCc2nnc(SCC(=O)Nc3ccccc3Cl)n2-c2ccccc2)o1	-33%	?	-10%	-4%	28µM*	-22%
O=S1(=O)CCC(NC(=S)N2CCCCC2)C1 (centres undefined)	-11%	9%	9%	25%	11%[59 µM]	9%
O=C(NC1CC(=O)N(c2ccccc2)C1)c1ccc(S(=O)(=O)N2CCOCC2)cc1 (centres undefined)	-6%	-2%	.	17%	8%[59 µM]	.
O=C(c1ccco1)N1CCN(C(=O)c2ccc(-c3ccc([N+](=O)[O-])cc3)o2)CC1	40µM*	.	?	-33%	.	.
CC1CCc2c(sc(/N=C/N(C)C)c2C#N)C1 (centres undefined)	-31%	40µM*	-7%	-4%	22µM*	5%
CSc1cccc(NC(=O)Cn2c3ncccc3c(=O)n2-c2ccc(C)cc2)c1	37%	15%	.	60%	59%[59 µM]	.
O=C1C(Cc2ccccc2)SC(=Nc2ccccc2)N1c1ccccc1 (centres undefined)	7%	5%	3%	34%	35%[0.501 µM]	3%
COc1ccccc1Nc1nnc(SCC(=O)Nc2nc(-c3ccc(F)cc3)cs2)s1	-14%	-7%	4%	44%	.	2%
Cc1cccc(C)c1N1CCN(C(=O)N2CCOCC2)CC1	?	-10%	-16%	0%	35µM*	-27%
COc1ccc(OC)c(-c2oc3ccccc3c(=O)c2O)c1	4%	-1%	4%	35%	?	89µM*
Cc1ccc2nc(N3CCN(c4cccc(C(F)(F)F)c4)CC3)c3nnnn3c2c1	34%	8%	.	84%	16%[59 µM]	.
COC(=O)C1=NN(N=O)C2(CC(=O)N(c3cc(C)cc(C)c3)C2=O)C1 (centres undefined)	?	-2%	.	36%	14µM*	-23%
COc1cccc(-c2nnc(SCC(=O)NC3CCCCC3)o2)c1	-15%	-6%	.	-13%	8.9µM*	.
Cc1ccc(NS(=O)(=O)c2ccc(N/N=C/c3ccncc3)c([N+](=O)[O-])c2)c(C)c1	-14%[57.1 µM]	-9%	-1%	43%	-4%	-26%
CC(=O)Nc1ccc(NCc2ccc(-c3ccccc3)cc2)cc1	-24%	.	.	7%	.	.
CCOC(=O)c1cc2c(=O)n3ccccc3nc2n(Cc2ccco2)c1=NC(=O)c1cccc(F)c1	10%	1%	.	26%	1%[59 µM]	.
O=C(CSc1nnc(CNC(=O)c2ccc(F)cc2)o1)Nc1nccs1	-35%	79µM*	.	35%	.	2%
CCC(Sc1nc2c(sc3ccccc32)c(=O)n1CCc1ccc(OC)c(OC)c1)C(=O)N(CC)CC (centres undefined)	?	-29%	.	30%	-23%[59 µM]	.
O=C(COC(=O)c1cccc(S(=O)(=O)N2CCc3ccccc3C2)c1)NCc1ccco1	4%	50µM*	.	26%	?	?
CC1CC(C)(C)CC2(C1)NC(=O)N(CC(=O)Nc1ccc(N3CCCCC3)cc1)C2=O (centres undefined)	?	?	.	?	45µM*	2%
O=S(=O)(Nc1ccc(Cl)cc1)c1cccc(S(=O)(=O)c2ccc(Cl)c(Cl)c2)c1	-6%	-22%	.	32%	1%[59 µM]	.
C/C(=N\NC(=S)NCCc1ccccc1)c1cccs1	?	35µM*	?	?	?	7%
CC[C@H](C)[C@H](NC(=O)[C@H](CCC(=O)O)NC(=O)[C@H](CO)NC(=O)[C@@H](NC(=O)[C@H](C)N)C(C)C)C(=O)N[C@@H](CCC(N)=O)C(=O)N[C@@H](CC(C)C)C(=O)N[C@@H](CCSC)C(=O)N[C@@H](Cc1cnc[nH]1)C(=O)N[C@@H](CC(N)=O)C(=O)N[C@@H](CC(C)C)C(=O)NCC(=O)N[C@@H](CCCCN)C(=O)N[C@@H](Cc1cnc[nH]1)C(=O)N[C@@H](CC(C)C)C(=O)N[C@@H](C)C(=O)N[C@@H](CO)C(=O)N[C@H](C(=O)N[C@@H](CCC(=O)O)C(=O)N[C@@H](CCCNC(=N)N)C(=O)N[C@@H](CCSC)C(=O)N[C@@H](CCC(N)=O)C(=O)N[C@@H](Cc1c[nH]c2ccccc12)C(=O)N[C@@H](CC(C)C)C(=O)N[C@@H](CCCNC(=N)N)C(=O)N[C@@H](CCCCN)C(=O)N[C@@H](CCCCN)C(=O)N[C@@H](CC(C)C)C(=O)N[C@@H](CCC(N)=O)C(=O)N[C@@H](CC(=O)O)C(=O)N[C@H](C(=O)N[C@@H](Cc1cnc[nH]1)C(=O)N[C@@H](CC(N)=O)C(=O)N[C@@H](Cc1ccccc1)C(=O)O)C(C)C)C(C)C	.	.	.	.	.	-10%
Cn1c(N)c(C(=O)COC(=O)CSc2ccc3ccccc3c2)c(=O)n(C)c1=O	-13%	-2%	-1%	17%	-32%[59 µM]	-7%
SMILES	JMJD2A Tudor	BAZ2B block	L3MBTL1 block	HP1b chromo inh	G9a inh	Sfp PPTase inh
NCCCCC(N)C(=O)NC(Cc1ccc(O)cc1)C(=O)NC(CCCCN)C(=O)O (centres undefined)	.	.	.	.	.	12%
CCN(CC)c1ccc(-n2c(C)c(C(C)=O)c(C(C)=O)c2C)cc1	89µM*	.	-5%	?	?	-7%
CC(=O)c1cccc(NC(=O)/C(=C\c2ccco2)NC(=O)c2ccco2)c1	-8%	-11%	.	15%	11%	11%
COCCn1c(=S)[nH]c2cc(C(=O)N3CCc4ccccc43)ccc2c1=O	-31%	6%	-9%	19%	?	-6%
O=C(COC(=O)C1(c2ccccc2F)CCCC1)N1CCN(C(=O)c2ccco2)CC1	-2%	1%	3%	0%	50µM*	2%
O=C1NC(=S)S/C1=C\c1ccc(SCc2ccco2)o1	6.3µM*	18µM*	3.5µM*	11µM*	10µM*	20µM*
CCN(CC)C(=O)CC(c1ccc(F)cc1)c1ccco1 (centres undefined)	-7%	-26%	21%[11.4 µM]	20%	14µM*	-28%
Oc1[nH]c2ccc(Br)cc2c1N=NC(=S)Nc1ccc(F)cc1	-31%	?	.	?	-41%	?
Cc1ccc(-c2nc(S(=O)(=O)c3ccc(C)cc3)c(SCC(=O)Nc3ccc(F)cc3)o2)cc1	3%	-25%	.	22%	-27%[59 µM]	.
O=C(NNS(=O)(=O)c1ccc(F)cc1)c1cc(Cl)ccc1O	2%	-7%	-10%	59%	6%[59 µM]	14%
COc1cccc(/C=N/n2c(=S)n(C)c3cc(C)c(C)cc32)c1OC	-31%	-4%[57.1 µM]	1%	7%	?	4%
NNC(=S)NCc1ccco1	89µM*	-35%	-6%	1%	4%	40µM*
CCc1ccc(-n2c(=O)c3cccnc3n2CC(=O)NCc2ccc(F)cc2)cc1	11%	3%	.	44%	2%[59 µM]	.
CC(=O)c1cccc(S(=O)(=O)NC2CCSc3ccccc32)c1 (centres undefined)	?	-16%	.	12%	28µM*	6%
C=CCn1c(-c2cccc(S(=O)(=O)N3CCOCC3)c2)n[nH]c1=S	7.1µM*	4%	7%	11%	7.1µM*	.
COc1cc(-c2nnc(SCCOc3ccc(C)c(Cl)c3)o2)cc(OC)c1OC	-24%	?	.	52%	4%[59 µM]	.
O=C1c2ccccc2C(=O)N1CCSc1n[nH]c(=S)s1	18µM*	?	.	?	1.3µM*	50µM*
CN1CCN(CC(=O)N2CCn3c4c(c5cc(C6CCCCC6)ccc53)CCCC42)CC1 (centres undefined)	40µM*	35µM*	.	?	?	?
S=C(Nc1ccc(Cl)cc1)c1nc2ccccc2[nH]1	?	45µM*	?	?	16%[59 µM]	21%
CCc1cccc2c(-c3ccc(F)cc3)nc(SCC(=O)Nc3ccccc3)nc12	-14%	2%	.	20%	0%[59 µM]	.
COc1cc(OC)c(NC(=O)CC(c2cccs2)N2Cc3ccccc3C2=O)cc1Cl (centres undefined)	-27%	?	.	12%	-41%[59 µM]	.
